Test results reported in the supplement of paper PMC10849652.
Targets with a hit are over-represented here; the source holds about 7,900 in all. About 0.6% of all pairs of compound and target were hits.

Assays:
Test in all cases: log2 fold change, soluble protein after heating vs DMSO (PISA); higher = thermal stabilisation; K562 cells, 10 uM, 30 min; active = over 0.2 and 3.5 SD of the protein, either way, in both replicates (recomputed)
[1] = compound: CC1=C(C=C(C=C1)NC(=O)C2=CC(=CC=C2)N(C)C)NC(=O)C3=CC=C(C=C3)O
How it was run: (§1)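 Aliquots of K562 cells (2×10^6 cells/mL) treated with 10 μM compound for 30 min were heated for 3 min over 48°C-58°C. After pooling and extraction in PBS with 0.5% NP-40 at 4°C, soluble protein from a 21,000xg, 90 min spin was quantified by TMTpro 16plex LC-MS/MS with channel sums equalised. Thermal stability is expressed against control samples, from duplicates, as a log2 fold change.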

[2] = compound: CC1=NC(=CC=C1)C2=C(N=C(N2)C(C)(C)C)C3=CC4=NC=CN=C4C=C3
How it was run: as §1

vemurafenib = compound: CCCS(=O)(=O)Nc1ccc(F)c(C(=O)c2c[nH]c3ncc(-c4ccc(Cl)cc4)cc23)c1F [vemurafenib]
How it was run: as §1

givinostat = compound: CCN(CC)Cc1ccc2cc(COC(=O)Nc3ccc(C(=O)NO)cc3)ccc2c1 [givinostat]
How it was run: as §1

[3] = compound: CC[C@@H]1C(=O)N(C)c2cnc(Nc3ccc(C(=O)NC4CCN(C)CC4)cc3OC)nc2N1C1CCCC1
How it was run: as §1

[4] = compound: CC[C@H](C)N1C=C(C2=C(C=C(C=C21)C3=CN=C(C=C3)N4CCNCC4)C(=O)NCC5=C(C=C(NC5=O)C)C)C
How it was run: as §1

[5] = compound: CCn1c(C(=O)N(C2CC2)C2CC2)cc2c3c(ncn3C)c(Nc3cc(C)n(C)n3)nc21
How it was run: as §1

[6] = compound: CCn1cc(-c2ccnc3[nH]c(-c4cccc(CN(C)C)c4)cc23)c(-c2ccc(NC(=O)N(C)C)cc2)n1
How it was run: as §1

[7] = compound: CN(C)CC(=O)Nc1ccc2[nH]c(=O)c3ccccc3c2c1
How it was run: as §1

[8] = compound: CN1C2=C(C3=C1C(=O)N(N=C3)CC4=CC(=CC=C4)N)SC(=C2)S(=O)C
How it was run: as §1

[9] = compound: CN1CCC(CNc2ccc3ncc(-c4cccc(OC(F)(F)F)c4)n3n2)CC1
How it was run: as §1

[10] = compound: CC1=CC=C(C=C1)SC2=C3C=C(SC3=CN=C2)C(=O)N
How it was run: as §1

[11] = compound: CCCS(=O)(=O)Nc1ccc(F)c(C(=O)c2c[nH]c3ncc(Cl)cc23)c1F
How it was run: as §1

[12] = compound: CCCc1cc(C)[nH]c(=O)c1CNC(=O)c1cc(-c2ccnc(N3CCN(C)CC3)c2)cc2c1cnn2C(C)C
How it was run: as §1

barasertib = compound: CCN(CCCOc1ccc2c(Nc3cc(CC(=O)Nc4cccc(F)c4)[nH]n3)ncnc2c1)CCOP(=O)(O)O [barasertib]
How it was run: as §1

volasertib = compound: CC[C@@H]1C(=O)N(C)c2cnc(Nc3ccc(C(=O)N[C@H]4CC[C@H](N5CCN(CC6CC6)CC5)CC4)cc3OC)nc2N1C(C)C [volasertib]
How it was run: as §1

rosiglitazone = compound: CN(CCOC1=CC=C(C=C1)C[C@H]2C(=O)NC(=O)S2)C3=CC=CC=N3 (racemic) [rosiglitazone]
How it was run: as §1

[13] = compound: CC1=C(C=C(C=C1)NC(=O)C2=CC(=CC=C2)C(C)(C)C#N)NC3=CC4=C(C=C3)N=CN(C4=O)C
How it was run: as §1

Nexturastat A = compound: CCCCN(Cc1ccc(C(=O)NO)cc1)C(=O)Nc1ccccc1 [Nexturastat A]
How it was run: as §1

epoxomicin = compound: CC[C@H](C)[C@@H](C(=O)N[C@@H]([C@@H](C)O)C(=O)N[C@@H](CC(C)C)C(=O)[C@]1(CO1)C)NC(=O)[C@H]([C@@H](C)CC)N(C)C(=O)C [epoxomicin]
How it was run: as §1

Measured: log2 fold change

CLCN5 isoform 2 (UniProt P51795)
inactive: [1] 0.052 | [2] -0.016 | vemurafenib 0.029 | givinostat 0.022 | [3] -0.299 | [4] 0.151 | [5] 0.002 | [6] 0.172 | [7] 0.046 | [8] 0.098 | [9] -0.267

CNOT4 isoform 9 (UniProt O95628)
inactive: [1] -0.034 | [10] 0.003 | [2] 0.017 | vemurafenib -0.059 | [11] 0.006 | [12] -0.171 | givinostat 0.053 | barasertib 0.015 | [3] 0.198 | volasertib -0.006 | [4] -0.046 | [5] 0.017 | [6] -0.095 | [7] 0.046 | rosiglitazone -0.022 | [8] -0.105 | [9] 0.072

CD84 (UniProt Q9UIB8)
Chain of UniProt Q9UIB8 (Q9UIB8 whole entry, looked up): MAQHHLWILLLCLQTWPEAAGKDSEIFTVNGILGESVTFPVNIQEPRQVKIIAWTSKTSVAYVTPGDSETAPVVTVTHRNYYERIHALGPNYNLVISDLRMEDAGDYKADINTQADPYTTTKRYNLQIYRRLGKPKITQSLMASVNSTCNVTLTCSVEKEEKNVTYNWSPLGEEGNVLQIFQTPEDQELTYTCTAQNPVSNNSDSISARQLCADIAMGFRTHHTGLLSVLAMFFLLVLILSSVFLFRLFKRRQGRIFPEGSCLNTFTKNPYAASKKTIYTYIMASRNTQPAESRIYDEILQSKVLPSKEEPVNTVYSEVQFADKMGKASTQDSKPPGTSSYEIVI
inactive: [13] -0.181 | Nexturastat A 0.096 | givinostat 0.006 | epoxomicin -0.009 | [5] 0.111 | [8] -0.077

CNRIP1 (UniProt Q96F85)
Chain of UniProt Q96F85 (Q96F85 whole entry, looked up): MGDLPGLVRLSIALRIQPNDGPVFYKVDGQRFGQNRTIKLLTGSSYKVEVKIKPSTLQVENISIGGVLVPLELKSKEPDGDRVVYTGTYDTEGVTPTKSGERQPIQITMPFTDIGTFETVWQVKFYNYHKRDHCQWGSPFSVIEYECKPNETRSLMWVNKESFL
inactive: [1] 0.073 | [10] 0.023 | Nexturastat A -0.206 | [11] -0.075 | [12] -0.087 | givinostat 0.106 | volasertib 0.306 | [4] -0.269 | epoxomicin -0.043 | [5] -0.136

CSNK1A1 isoform 3 (UniProt P48729)
Chain of UniProt P48729 (P48729 whole entry, looked up): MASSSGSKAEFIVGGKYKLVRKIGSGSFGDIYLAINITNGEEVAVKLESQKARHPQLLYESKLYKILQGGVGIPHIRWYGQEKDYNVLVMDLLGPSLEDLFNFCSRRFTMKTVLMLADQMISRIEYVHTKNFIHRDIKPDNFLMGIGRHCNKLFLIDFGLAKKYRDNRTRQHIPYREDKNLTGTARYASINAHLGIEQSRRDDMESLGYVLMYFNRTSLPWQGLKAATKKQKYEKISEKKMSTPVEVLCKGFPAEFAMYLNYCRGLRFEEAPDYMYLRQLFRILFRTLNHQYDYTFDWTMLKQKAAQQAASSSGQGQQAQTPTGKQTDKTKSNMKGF
inactive: [10] -0.08 | [11] 0.227 | [12] -0.035 | barasertib -0.089 | volasertib -0.224 | rosiglitazone -0.005

CCND3 (UniProt P30281)
Chain of UniProt P30281 (P30281 whole entry, looked up): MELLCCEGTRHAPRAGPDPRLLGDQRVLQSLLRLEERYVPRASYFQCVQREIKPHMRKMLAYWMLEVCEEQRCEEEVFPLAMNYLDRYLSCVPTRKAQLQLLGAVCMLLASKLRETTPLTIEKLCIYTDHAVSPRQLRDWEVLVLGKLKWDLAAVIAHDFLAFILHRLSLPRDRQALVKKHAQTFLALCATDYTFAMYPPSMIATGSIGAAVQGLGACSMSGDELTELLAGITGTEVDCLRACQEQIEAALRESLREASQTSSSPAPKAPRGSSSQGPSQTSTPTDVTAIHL
active: epoxomicin 0.363
inactive: [1] 0.046 | [10] 0.063 | Nexturastat A -0.004 | vemurafenib -0.077 | [11] -0.028 | [12] -0.062 | givinostat 0.021 | barasertib 0.079 | [3] -0.085 | volasertib 0.102 | [5] -0.003 | [6] -0.021 | [7] -0.022 | rosiglitazone -0.025 | [8] 0.063 | [9] -0.175

CFAP58 (UniProt Q5T655)
inactive: [1] 0.185 | [10] 0.07 | [11] -0.175 | [12] -0.219 | [3] -0.353 | volasertib -0.04 | [6] -0.112 | [9] -0.272

CFAP47 (UniProt Q6ZTR5)
inactive: [10] -0.159 | Nexturastat A -0.041 | vemurafenib -0.11 | [11] -0.106 | barasertib -0.035 | [3] 0.063 | volasertib 0.065 | epoxomicin -0.006 | [7] -0.248 | rosiglitazone 0.108 | [8] 0.23

CD68 (UniProt P34810)
inactive: [13] 0.037 | [12] -0.06 | givinostat -0.091 | barasertib -0.313 | [5] 0.091 | rosiglitazone 0.104

CA1 (UniProt E5RIF9)
inactive: Nexturastat A -0.413 | vemurafenib -0.383 | barasertib -0.004 | epoxomicin 0.132 | [7] -0.037 | rosiglitazone -0.083 | [8] -0.056

CKS2 (UniProt P33552)
Chain of UniProt P33552 (P33552 whole entry, looked up): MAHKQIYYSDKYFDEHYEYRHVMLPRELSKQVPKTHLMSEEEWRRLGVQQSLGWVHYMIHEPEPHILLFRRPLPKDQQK
inactive: [10] -0.031 | [11] 0.039 | [12] -0.077 | barasertib 0.045 | [3] 0.01 | volasertib -0.044 | [4] 0.029 | [6] -0.23 | rosiglitazone 0.028 | [8] 0.023
active: [9] 0.594

CEBPZOS (UniProt A8MTT3)
Chain of UniProt A8MTT3 (A8MTT3 whole entry, looked up): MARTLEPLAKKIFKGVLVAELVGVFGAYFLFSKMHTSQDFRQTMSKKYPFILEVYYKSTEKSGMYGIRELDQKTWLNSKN
inactive: [1] -0.015 | [10] 0.027 | [2] -0.016 | vemurafenib 0.065 | [11] 0.132 | [12] -0.069 | givinostat -0.029 | barasertib 0.059 | [3] 0.002 | volasertib -0.035 | [4] -0.038 | [5] 0.057 | [6] 0.013 | [7] -0.001 | rosiglitazone 0.101 | [8] -0.103 | [9] -0.015

CNN1 (UniProt P51911)
Chain of UniProt P51911 (P51911 whole entry, looked up): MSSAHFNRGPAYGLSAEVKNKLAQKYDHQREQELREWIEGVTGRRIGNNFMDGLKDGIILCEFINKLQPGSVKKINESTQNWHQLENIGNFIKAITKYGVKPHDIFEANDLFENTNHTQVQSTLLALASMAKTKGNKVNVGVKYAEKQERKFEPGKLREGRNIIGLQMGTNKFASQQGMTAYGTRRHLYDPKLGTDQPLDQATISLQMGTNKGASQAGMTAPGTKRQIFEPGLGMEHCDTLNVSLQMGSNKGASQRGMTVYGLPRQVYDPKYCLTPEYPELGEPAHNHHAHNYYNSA
inactive: [13] -0.068 | [10] -0.1 | Nexturastat A -0.029 | vemurafenib 0.056 | [11] -0.042 | [12] -0.012 | [3] -0.049 | volasertib -0.066 | [4] -0.066 | epoxomicin -0.015 | [6] -0.403 | [7] -0.007 | [9] -0.192

CLPTM1L (UniProt G5E9Z2)
inactive: [13] 0.122 | Nexturastat A -0.466 | vemurafenib 0.055 | [12] -0.035 | barasertib -0.076 | [4] -0.055 | epoxomicin 0.247 | [6] 0.116 | [7] 0.117 | rosiglitazone 0.189 | [9] 0.052

CDK2AP2 (UniProt O75956)
Chain of UniProt O75956 (O75956 whole entry, looked up): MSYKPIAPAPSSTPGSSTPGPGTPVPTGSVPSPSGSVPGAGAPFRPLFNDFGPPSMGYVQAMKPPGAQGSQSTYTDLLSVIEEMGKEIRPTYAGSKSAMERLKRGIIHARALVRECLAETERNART
inactive: [1] -0.14 | [2] 0.021 | Nexturastat A 0.022 | [12] -0.065 | givinostat -0.154 | barasertib -0.029 | [3] 0.078 | [4] -0.04 | epoxomicin 0.137 | [5] 0.074 | rosiglitazone -0.002

CREB3L2 (UniProt Q70SY1)
active: Nexturastat A 0.706
inactive: [1] 0.085 | [2] -0.23 | vemurafenib -0.036 | [12] 0.154 | givinostat 0.436 | barasertib 0.081 | [4] 0.067 | epoxomicin 0.035 | [5] -0.125 | [7] 0.069 | rosiglitazone -0.031

CAV2 (UniProt P51636)
Chain of UniProt P51636 (P51636 whole entry, looked up): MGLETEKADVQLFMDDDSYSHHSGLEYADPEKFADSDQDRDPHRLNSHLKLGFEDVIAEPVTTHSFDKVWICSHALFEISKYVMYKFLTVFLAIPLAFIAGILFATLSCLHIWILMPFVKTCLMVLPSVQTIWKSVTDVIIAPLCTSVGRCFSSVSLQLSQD
inactive: [13] -0.164 | [10] -0.018 | [2] 0.078 | [11] 0.087 | [12] 0.001 | givinostat 0.137 | barasertib 0.175 | volasertib -0.098 | [4] -0.032 | [5] -0.059 | [6] -0.036 | rosiglitazone -0.076 | [8] 0.01 | [9] 0.074

CRMP1 isoform 2 (UniProt Q14194)
Chain of UniProt Q14194 (Q14194 whole entry, looked up): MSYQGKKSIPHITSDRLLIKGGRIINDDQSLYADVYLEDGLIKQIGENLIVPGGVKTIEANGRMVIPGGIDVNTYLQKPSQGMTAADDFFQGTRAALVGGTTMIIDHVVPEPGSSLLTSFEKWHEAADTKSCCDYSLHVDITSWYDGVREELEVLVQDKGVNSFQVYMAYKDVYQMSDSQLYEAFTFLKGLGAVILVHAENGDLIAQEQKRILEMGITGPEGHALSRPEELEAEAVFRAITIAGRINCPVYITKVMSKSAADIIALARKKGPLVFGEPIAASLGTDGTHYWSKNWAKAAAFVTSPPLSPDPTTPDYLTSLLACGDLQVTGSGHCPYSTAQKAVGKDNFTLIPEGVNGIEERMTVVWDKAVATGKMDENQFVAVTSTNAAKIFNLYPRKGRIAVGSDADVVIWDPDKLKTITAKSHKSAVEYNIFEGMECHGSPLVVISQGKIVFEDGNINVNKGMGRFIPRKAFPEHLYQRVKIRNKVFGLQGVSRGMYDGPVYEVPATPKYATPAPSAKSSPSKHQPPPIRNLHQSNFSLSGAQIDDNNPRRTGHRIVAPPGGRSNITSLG
inactive: [13] 0.089 | vemurafenib -0.026 | givinostat -0.19 | barasertib 0.035 | [4] 0.2 | [5] -0.303 | [6] -0.198 | [7] -0.072 | rosiglitazone 0.047 | [8] -0.25 | [9] 0.038

CLASP2 (UniProt O75122)
inactive: [1] -0.286 | [10] -0.103 | [2] 0.065 | [11] -0.068 | [12] -0.017 | givinostat 0.031 | barasertib 0.031 | [3] -0.104 | volasertib -0.123 | [4] 0.083 | [5] -0.038 | rosiglitazone 0.166

CEP128 (UniProt Q6ZU80)
Chain of UniProt Q6ZU80 (Q6ZU80 whole entry, looked up): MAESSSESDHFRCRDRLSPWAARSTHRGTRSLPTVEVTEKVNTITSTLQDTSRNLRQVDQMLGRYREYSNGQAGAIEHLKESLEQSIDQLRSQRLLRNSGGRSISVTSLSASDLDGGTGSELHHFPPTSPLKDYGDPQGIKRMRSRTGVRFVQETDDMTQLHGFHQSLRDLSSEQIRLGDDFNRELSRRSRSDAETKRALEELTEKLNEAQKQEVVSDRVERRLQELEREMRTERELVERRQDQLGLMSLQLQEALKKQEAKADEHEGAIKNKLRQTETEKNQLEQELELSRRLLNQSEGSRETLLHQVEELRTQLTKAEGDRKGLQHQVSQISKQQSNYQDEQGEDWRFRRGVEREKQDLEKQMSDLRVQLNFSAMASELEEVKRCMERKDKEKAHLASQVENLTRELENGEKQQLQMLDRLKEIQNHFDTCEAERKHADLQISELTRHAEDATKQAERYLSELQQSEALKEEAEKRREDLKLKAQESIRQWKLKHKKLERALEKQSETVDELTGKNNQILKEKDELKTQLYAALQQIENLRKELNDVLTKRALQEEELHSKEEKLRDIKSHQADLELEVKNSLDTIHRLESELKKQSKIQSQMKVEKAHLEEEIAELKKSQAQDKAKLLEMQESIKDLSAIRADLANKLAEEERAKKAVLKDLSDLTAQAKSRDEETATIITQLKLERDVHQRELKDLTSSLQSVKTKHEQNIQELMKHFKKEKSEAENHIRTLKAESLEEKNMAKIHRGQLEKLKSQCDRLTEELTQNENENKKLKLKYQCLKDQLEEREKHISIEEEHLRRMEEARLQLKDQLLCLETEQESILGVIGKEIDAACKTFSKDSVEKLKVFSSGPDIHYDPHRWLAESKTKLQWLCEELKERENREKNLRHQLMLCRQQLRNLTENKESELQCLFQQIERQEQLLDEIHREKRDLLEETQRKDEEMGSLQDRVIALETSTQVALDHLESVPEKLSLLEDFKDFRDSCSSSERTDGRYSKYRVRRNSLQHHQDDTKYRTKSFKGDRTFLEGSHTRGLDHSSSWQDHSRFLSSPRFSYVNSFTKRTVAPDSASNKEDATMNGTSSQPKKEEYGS
inactive: [13] -0.043 | [10] 0.006 | [2] -0.188 | vemurafenib -0.1 | [11] -0.118 | [12] -0.422 | barasertib 0.098 | [3] -0.009 | volasertib -0.09 | [7] -0.11 | rosiglitazone 0.049 | [8] 0.039

COMMD3-BMI1 (UniProt R4GMX3)
inactive: [13] -0.002 | [10] -0.126 | Nexturastat A 0.03 | volasertib 0.038 | [4] 0.062 | epoxomicin 0.026 | [6] 0.006 | [9] -0.105
active: [11] -0.426

CEMIP2 (UniProt Q9UHN6)
Chain of UniProt Q9UHN6 (Q9UHN6 whole entry, looked up): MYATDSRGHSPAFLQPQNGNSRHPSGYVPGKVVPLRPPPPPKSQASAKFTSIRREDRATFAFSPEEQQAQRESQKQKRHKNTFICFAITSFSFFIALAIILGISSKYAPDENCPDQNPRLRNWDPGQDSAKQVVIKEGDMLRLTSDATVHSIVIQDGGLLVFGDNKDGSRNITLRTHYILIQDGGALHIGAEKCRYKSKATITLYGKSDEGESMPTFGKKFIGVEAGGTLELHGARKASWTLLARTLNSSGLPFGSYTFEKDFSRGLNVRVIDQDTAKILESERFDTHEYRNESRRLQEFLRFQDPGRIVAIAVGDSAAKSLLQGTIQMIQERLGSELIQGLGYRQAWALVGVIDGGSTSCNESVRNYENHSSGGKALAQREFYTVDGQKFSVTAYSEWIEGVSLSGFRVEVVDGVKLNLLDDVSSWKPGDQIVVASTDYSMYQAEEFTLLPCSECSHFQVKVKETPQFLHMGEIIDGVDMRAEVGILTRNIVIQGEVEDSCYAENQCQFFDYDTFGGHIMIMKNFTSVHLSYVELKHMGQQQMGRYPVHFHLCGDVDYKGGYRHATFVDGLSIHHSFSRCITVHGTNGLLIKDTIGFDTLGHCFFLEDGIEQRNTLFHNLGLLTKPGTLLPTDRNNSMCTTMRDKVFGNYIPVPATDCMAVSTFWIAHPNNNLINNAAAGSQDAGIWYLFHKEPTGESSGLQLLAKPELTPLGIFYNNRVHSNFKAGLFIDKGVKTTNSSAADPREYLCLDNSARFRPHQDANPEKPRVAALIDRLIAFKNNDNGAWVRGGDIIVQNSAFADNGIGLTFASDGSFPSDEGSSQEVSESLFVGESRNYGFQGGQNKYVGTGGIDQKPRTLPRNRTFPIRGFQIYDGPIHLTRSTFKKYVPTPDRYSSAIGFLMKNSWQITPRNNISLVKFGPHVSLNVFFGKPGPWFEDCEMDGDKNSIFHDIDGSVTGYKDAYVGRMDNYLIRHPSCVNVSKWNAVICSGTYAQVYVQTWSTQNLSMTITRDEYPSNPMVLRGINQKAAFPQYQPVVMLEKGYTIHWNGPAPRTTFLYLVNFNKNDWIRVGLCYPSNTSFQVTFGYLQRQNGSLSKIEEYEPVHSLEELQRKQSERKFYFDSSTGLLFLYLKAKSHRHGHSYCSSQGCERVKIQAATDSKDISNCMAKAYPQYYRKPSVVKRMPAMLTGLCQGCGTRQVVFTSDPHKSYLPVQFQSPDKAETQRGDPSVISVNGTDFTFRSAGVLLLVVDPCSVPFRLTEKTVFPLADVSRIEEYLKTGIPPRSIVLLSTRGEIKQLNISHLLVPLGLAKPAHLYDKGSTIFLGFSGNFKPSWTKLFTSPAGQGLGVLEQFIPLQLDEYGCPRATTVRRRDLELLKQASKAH
inactive: [1] 0.043 | [2] 0.033 | Nexturastat A 0.02 | vemurafenib -0.045 | [11] -0.1 | [12] -0.168 | givinostat -0.052 | barasertib -0.012 | [3] -0.209 | volasertib -0.364 | [4] -0.142 | epoxomicin 0.058 | [5] -0.184 | [6] -0.088 | [7] -0.049 | rosiglitazone 0.003 | [8] 0.032 | [9] 0.123
active: [10] 0.592

CLINT1 (UniProt Q14677)
inactive: [2] -0.007 | Nexturastat A 0.259 | vemurafenib 0.051 | [12] -0.017 | barasertib 0.017 | [3] -0.022 | [4] 0.021 | epoxomicin -0.035 | [7] -0.075 | rosiglitazone 0.003 | [8] -0.218
